PubChem BioAssay (Tox21)
Inconclusive results are not listed. Active and inactive are the calls of the source. Unless noted, calls come from the whole dose curve; as a rule, active = well fitted curve in the direction sought with a large enough effect in the repeat runs; inconclusive = weak or mixed curves; inactive = no such curve, though single readings can be large; an effect the other way counts as inactive or inconclusive.

Experiments:
[1] = biological target: Thyrotropin receptor (Homo sapiens) (UniProt P16473); test: qHTS assay to identify small molecule antagonists of the thyroid stimulating hormone receptor (TSHR) signaling pathway (AID 1259385; calls by dose curve; note: nearly all actives have a fitted effect of over 20% in size)
Outline: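 TSHR-HEK293 cells (800/well) plated 18 h, then compounds with Ro20-1724 and TSH at 1.5 ng/mL final, 30 min at room temperature. cAMP quantified by HTRF (cAMP-d2/anti-cAMP-cryptate, 1 h); 15 concentrations in triplicate.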

[2] = qHTS assay to identify small molecule agonists of the estrogen receptor alpha (ER-alpha) signaling pathway in the presence of an antagonist - cell viability counter screen (AID 1259386);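 note: series mostly up to about 92 µM; cells exposed to compounds for 22 h at 37 °C before the viability read; nearly all actives have a fitted effect of over 30% in size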
Outline: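 Viability counter screen using VM7Luc4E2 (full-length ER-alpha, four ERE-luciferase). The cells were treated with compounds alongside ICI-182,780 10.0nM for 22hr, and live-cell protease fluorescence was quantified with CellTiter-Fluor.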

[3] = biological target: Progesterone receptor (Homo sapiens) (UniProt P06401); test: qHTS assay to identify small molecule agonists of the progesterone receptor (PR) signaling pathway (AID 1346784; calls by dose curve; note: nearly all actives have a fitted effect of over 30% in size)
Outline: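 Agonist qHTS: compounds pinned onto 3,000 PR-UAS-bla HEK 293T cells per well in charcoal-stripped serum medium, 16hr at 37C, then beta-lactamase activity measured by LiveBLAzer FRET fluorescence after 2 hours at room temperature.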

[4] = biological target: Progesterone receptor (Homo sapiens) (UniProt P06401); test: qHTS assay to identify small molecule antagonists of the progesterone receptor (PR) signaling pathway (AID 1346795; active = well fitted inhibition curve with a large enough effect in the signal ratio in the repeat runs, not every such curve was filed as active; the % refers to the signal ratio)
Outline: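 Antagonist mode with agonist R5020 at 1 nM final and 16 hr incubation at 37C. Reporter was beta-lactamase driven by UAS in HEK293T (PR-UAS-bla), 2% charcoal-stripped serum; signal from LiveBLAzer FRET substrate, 2 hr at room temperature.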

[5] = qHTS assay to identify small molecule antagonists of the progesterone receptor (PR) signaling pathway - cell viability counter screen (AID 1346798); note: series mostly up to about 92 µM; nearly all actives have a fitted effect of over 50% in size
Outline: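 Cytotoxicity read as CellTiter-Glo luminescence (30 min, room temperature) in the same wells as the beta-lactamase readout. HEK293T PR-UAS-bla cells in charcoal-stripped 2% FBS received compound and R5020, then 16 h at 37C, 5% CO2.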

[6] = qHTS assay to identify small molecule agonists of the progesterone receptor (PR) signaling pathway - cell viability counter screen (AID 1346799; calls by dose curve; note: nearly all actives have a fitted effect of over 45% in size)
Outline: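 Cytotoxicity measured by CellTiter-Glo luminescence (30 min, RT) in the same wells as the PR beta-lactamase agonist read. Those HEK293T cells had 16 h compound treatment at 37 C in 2% charcoal-stripped FBS medium.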

[7] = qHTS assay to identify small molecule antagonists of the TGF-beta/Smad signaling pathway - cell viability counter screen (AID 1346824); note: nearly all actives have a fitted effect of over 50% in size
Outline: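 SBE-bla HEK 293T cells, incubated overnight, then compound plus 0.25 ng/mL TGF-beta1 (stock added) for 5 hr at 37 C. Viability was read in the same wells by CellTiter-Glo luminescence after 30 min at room temperature.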

[8] = qHTS assay to identify small molecule agonists of the TGF-beta/Smad signaling pathway - cell viability counter screen (AID 1346829); note: top concentration of the series differs between compounds; nearly all actives have a fitted effect of over 45% in size
Outline: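 Here the cytotoxicity of library compounds is measured in SBE-bla HEK 293T cells treated for 5 hr, using CellTiter-Glo added to wells already read for the beta-lactamase reporter.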

[9] = qHTS assay to identify small molecule agonists of the TGF-beta/Smad signaling pathway (AID 1346859; active = well fitted activation curve with a large enough effect in the signal ratio in the repeat runs, not every such curve was filed as active; the % refers to the signal ratio; note: series mostly up to about 77 µM)
Outline: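 Fluorescence (ex 405 nm; em 460 and 530 nm) was read 2 h after LiveBLAzer FRET substrate at RT. The preceding compound treatment of overnight-plated SBE-bla HEK293T cells lasted 5 h at 37 C.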

[10] = biological target: Thyrotropin-releasing hormone receptor (Homo sapiens) (UniProt P34981); test: qHTS assay to identify small molecule antagonists of the thyrotropin-releasing hormone receptor (TRHR) signaling pathway (AID 1346877; active = well fitted inhibition curve with a large enough effect in the repeat runs, not every such curve was filed as active; note: series mostly up to about 51 µM)
Outline: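 Following an 18 h incubation at 37 °C and a 2 h calcium dye load, TRHR-HEK293 cells were exposed to compound (5 min, room temperature) and challenged with TRH, 1 nM final.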

[11] = Human pregnane X receptor (PXR) small molecule agonists, qHTS cell viability counter screen (AID 1346977); note: nearly all actives have a fitted effect of over 50% in size
Outline: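 Same-well viability read: CellTiter-Fluor added after 23 hr compound exposure, fluorescence measured 1 hr later. Cells were PXR-Luc HepG2 seeded at 2,000/well in 5% charcoal-stripped FBS medium, rested 5 hr before dosing at 37 C.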

[12] = Caspase-3/7 induction in HepG2 cells by small molecules, qHTS assay (AID 1346978); note: nearly all actives have a fitted effect of over 15% in size
Outline: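 Wild-type HepG2 cells, 2,000/well, settled 5 hr at 37 C and 5% CO2, then compound-treated for 17 hr; caspase-3/7 activity read by luminescent Caspase-Glo 3/7 after 30 min at room temperature.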

[13] = Caspase-3/7 induction in CHO-K1 cells by small molecules, qHTS cell viability counter screen (AID 1346979); note: nearly all actives have a fitted effect of over 35% in size
Outline: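 Cytotoxicity counter screen: CellTiter-Fluor added to compound-treated wild-type CHO-K1 cells at 16 h (37C, 5% CO2), fluorescence measured 1 h later; same wells as caspase-3/7 measurement.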

[14] = Caspase-3/7 induction in CHO-K1 cells by small molecules, qHTS assay (AID 1346980); note: nearly all actives have a fitted effect of over 15% in size
Outline: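 Wild-type CHO-K1 cells exposed to compounds for 17hr at 37 C, 5% CO2. Caspase-3/7 activity then measured by Caspase-Glo 3/7 luminescence after 30min at room temperature.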

[15] = Caspase-3/7 induction in HepG2 cells by small molecules, qHTS cell viability counter screen (AID 1346981); note: series mostly up to about 92 µM; nearly all actives have a fitted effect of over 30% in size
Outline: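 Viability determined by CellTiter-Fluor fluorescence in HepG2 wells also used for the luminescent Caspase-Glo 3/7 read. Compounds were present for 16 hr at 37 C, 5% CO2 before reagent addition.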

[16] = biological target: Nuclear receptor subfamily 1 group I member 2 (Homo sapiens) (UniProt O75469); test: Human pregnane X receptor (PXR) small molecule agonists, qHTS assay (AID 1346982); note: nearly all actives have a fitted effect of over 35% in size; note: potency is the fitted concentration of half-maximal effect
Outline: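 Compound-induced hPXR transactivation of a CYP3A4 luciferase reporter was scored in HepG2 PXR-Luc cells over 24 hr at 37 C, 5% CO2, by luminescence.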

[17] = biological target: Thyrotropin-releasing hormone receptor (Homo sapiens) (UniProt P34981); test: qHTS assay to identify small molecule agonists of the thyrotropin-releasing hormone receptor (TRHR) signaling pathway (AID 1346891; calls by dose curve; note: series mostly up to about 58 µM)
Outline: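 Agonist-mode intracellular calcium readout: kinetic fluorescence over 3 min at 1 s intervals after compound addition to TRHR-HEK293 cells (18 h seeded, 2 h dye-loaded at 37 C). Fifteen concentrations, triplicates.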
% is set by controls: 0 for no effect and ±100 for the full control effect.

Sequence of Nuclear receptor subfamily 1 group I member 2 (Homo sapiens) (O75469 whole entry, looked up): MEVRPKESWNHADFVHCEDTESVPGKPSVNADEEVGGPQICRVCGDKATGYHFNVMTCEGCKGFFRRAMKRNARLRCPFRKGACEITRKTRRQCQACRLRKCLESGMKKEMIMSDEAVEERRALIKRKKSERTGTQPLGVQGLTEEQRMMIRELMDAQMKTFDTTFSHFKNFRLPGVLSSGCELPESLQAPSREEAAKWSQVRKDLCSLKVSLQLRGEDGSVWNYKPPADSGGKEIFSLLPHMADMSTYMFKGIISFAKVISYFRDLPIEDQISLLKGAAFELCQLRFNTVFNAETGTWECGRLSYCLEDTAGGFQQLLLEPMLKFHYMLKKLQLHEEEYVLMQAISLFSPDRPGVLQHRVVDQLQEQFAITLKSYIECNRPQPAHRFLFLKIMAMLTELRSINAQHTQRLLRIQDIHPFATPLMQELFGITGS
Sequence of Thyrotropin-releasing hormone receptor (Homo sapiens) (P34981 whole entry, looked up): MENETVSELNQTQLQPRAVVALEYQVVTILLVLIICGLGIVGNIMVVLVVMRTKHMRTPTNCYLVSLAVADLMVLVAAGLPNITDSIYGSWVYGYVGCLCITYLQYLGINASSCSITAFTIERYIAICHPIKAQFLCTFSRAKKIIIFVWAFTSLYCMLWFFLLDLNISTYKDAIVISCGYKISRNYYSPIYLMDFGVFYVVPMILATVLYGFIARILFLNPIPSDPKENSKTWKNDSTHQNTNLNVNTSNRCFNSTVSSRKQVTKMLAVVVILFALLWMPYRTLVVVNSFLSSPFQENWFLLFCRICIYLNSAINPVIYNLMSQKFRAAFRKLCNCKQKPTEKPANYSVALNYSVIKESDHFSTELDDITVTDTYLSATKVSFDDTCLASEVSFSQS
Sequence of Thyrotropin receptor (Homo sapiens) (P16473 whole entry, looked up): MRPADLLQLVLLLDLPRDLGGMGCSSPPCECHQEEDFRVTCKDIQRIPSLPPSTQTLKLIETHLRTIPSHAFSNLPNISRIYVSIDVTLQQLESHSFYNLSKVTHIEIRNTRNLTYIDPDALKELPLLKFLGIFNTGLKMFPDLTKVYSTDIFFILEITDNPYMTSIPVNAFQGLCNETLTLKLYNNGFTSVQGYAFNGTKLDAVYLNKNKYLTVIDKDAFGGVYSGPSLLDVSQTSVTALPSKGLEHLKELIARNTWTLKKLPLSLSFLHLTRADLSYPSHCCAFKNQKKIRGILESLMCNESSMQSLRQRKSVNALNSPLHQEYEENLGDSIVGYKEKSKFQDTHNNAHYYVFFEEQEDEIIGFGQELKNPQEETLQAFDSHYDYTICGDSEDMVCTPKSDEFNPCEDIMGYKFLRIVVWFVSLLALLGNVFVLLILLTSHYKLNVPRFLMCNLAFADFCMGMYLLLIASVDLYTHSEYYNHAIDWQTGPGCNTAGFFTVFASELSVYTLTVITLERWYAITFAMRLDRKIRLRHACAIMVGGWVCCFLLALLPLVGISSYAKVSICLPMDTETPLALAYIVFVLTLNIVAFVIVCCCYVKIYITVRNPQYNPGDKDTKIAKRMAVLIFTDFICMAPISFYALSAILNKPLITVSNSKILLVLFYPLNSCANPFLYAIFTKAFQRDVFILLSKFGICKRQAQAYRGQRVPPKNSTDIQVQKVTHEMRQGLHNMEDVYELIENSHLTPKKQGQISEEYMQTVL
Sequence of Progesterone receptor (Homo sapiens) (P06401 whole entry, looked up): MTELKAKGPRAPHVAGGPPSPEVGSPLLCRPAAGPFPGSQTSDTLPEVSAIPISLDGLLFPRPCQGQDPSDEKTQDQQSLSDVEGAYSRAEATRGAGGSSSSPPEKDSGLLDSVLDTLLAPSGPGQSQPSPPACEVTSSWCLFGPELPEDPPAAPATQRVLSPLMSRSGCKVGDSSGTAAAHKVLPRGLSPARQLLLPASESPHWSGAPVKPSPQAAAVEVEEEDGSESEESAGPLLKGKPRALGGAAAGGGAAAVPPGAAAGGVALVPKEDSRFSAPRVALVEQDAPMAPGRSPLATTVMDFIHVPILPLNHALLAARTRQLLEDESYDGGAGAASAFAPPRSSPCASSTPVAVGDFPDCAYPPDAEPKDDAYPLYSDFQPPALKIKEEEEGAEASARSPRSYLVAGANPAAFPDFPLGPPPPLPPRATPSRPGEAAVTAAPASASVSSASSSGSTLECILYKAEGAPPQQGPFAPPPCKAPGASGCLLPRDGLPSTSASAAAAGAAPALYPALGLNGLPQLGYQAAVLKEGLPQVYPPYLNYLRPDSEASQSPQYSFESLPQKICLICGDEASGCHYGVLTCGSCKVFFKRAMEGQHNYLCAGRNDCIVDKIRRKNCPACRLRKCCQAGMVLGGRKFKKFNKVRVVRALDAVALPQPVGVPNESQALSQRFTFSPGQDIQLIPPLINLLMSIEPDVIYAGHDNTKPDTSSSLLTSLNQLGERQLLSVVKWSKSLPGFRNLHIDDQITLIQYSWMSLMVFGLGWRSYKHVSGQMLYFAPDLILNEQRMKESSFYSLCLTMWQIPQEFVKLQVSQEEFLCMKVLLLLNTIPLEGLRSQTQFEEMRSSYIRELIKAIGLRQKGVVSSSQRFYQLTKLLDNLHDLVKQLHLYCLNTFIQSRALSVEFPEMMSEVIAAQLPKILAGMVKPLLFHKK

CCCCCCCCCCCCCC=O
inactive: activity change, negative = inhibition [1] -5.31% [at 8.39 µM] | activity change, negative = cytotoxicity [2] 2.15% [at 8.39 µM] | activation [3] -0.302% [at 8.39 µM] | activity change, negative = inhibition [4] 6.1% [at 8.39 µM] | activity change, negative = cytotoxicity [5] 2% [at 8.39 µM] | activity change, negative = cytotoxicity [6] 5.7% [at 8.39 µM] | viability change, negative = cytotoxic [7] 6.5% [at 6.97 µM] | activity change, negative = cytotoxicity [8] 12.8% [at 6.97 µM] | activation [9] -2.78% [at 6.97 µM] | activity, negative = inhibition [10] -5.43% [at 4.65 µM] | activity change, negative = cytotoxicity [11] -1.66% [at 8.39 µM] | caspase activation [12] -1.41% [at 8.39 µM] | activity change, negative = cytotoxicity [13] 0.0836% [at 8.39 µM] | caspase-3/7 activation [14] 1.18% [at 8.39 µM] | activity change, negative = cytotoxicity [15] -0.047% [at 8.39 µM] | activation [16] -0.115% [at 8.39 µM]

CCSC(=O)N(CC(C)C)CC(C)C
inactive: Potency [1] | Potency [2] | Potency [3] | Potency [4] | Potency [5] | Potency [6] | Potency [7] | outcome [8] | outcome [9] | Potency [11] | Potency [12] | Potency [13] | outcome [14] | Potency [15] | Potency [16]

CCn1ccnc1CC1COc2ccccc2O1 (stereo not given)
inactive: Potency [1] | Potency [2] | Potency [3] | Potency [4] | Potency [5] | Potency [6] | Potency [7] | outcome [8] | outcome [9] | outcome [10] | outcome [17] | Potency [11] | Potency [12] | Potency [13] | outcome [14] | Potency [15]
active: Potency [16] 26.6 µM

CC/C=C\CCOC(C)=O
inactive: Potency [1] | Potency [2] | Potency [3] | Potency [4] | Potency [5] | Potency [6] | Potency [7] | outcome [8] | outcome [9] | Potency [11] | Potency [12] | Potency [13] | outcome [14] | Potency [15] | Potency [16]

O=C(O)CCCl
inactive: Potency [1] | Potency [2] | Potency [3] | Potency [4] | Potency [5] | Potency [6] | Potency [7] | outcome [8] | outcome [9] | outcome [10] | Potency [11] | Potency [12] | Potency [13] | outcome [14] | Potency [15]
active: Potency [16] 61.9 µM

NCCc1cnc[nH]1
inactive: Potency [1] | Potency [2] | Potency [3] | Potency [4] | Potency [5] | Potency [6] | Potency [7] | outcome [8] | outcome [9] | outcome [10] | outcome [17] | Potency [11] | Potency [12] | Potency [13] | outcome [14] | Potency [15]

C1CN(CCOCCN2CCOCC2)CCO1
inactive: Potency [1] | Potency [2] | Potency [3] | Potency [4] | Potency [5] | Potency [6] | Potency [7] | outcome [8] | outcome [9] | Potency [11] | Potency [12] | Potency [13] | outcome [14] | Potency [15] | Potency [16]

CC(=O)c1ccccc1O
inactive: Potency [1] | Potency [2] | Potency [3] | Potency [4] | Potency [5] | Potency [6] | Potency [7] | outcome [8] | outcome [9] | outcome [10] | Potency [11] | Potency [12] | Potency [13] | Potency [15] | Potency [16]
